# High-throughput results from PubChem BioAssay.
# Sampled rows, rich in hits. Any-hit rate of the full collection: about 4.6%.
# D1 agonist: Allosteric Agonists of the Human D1 Dopamine Receptor: qHTS; HEK293 T-REx D1 cells, calcium flux, agonist mode; activation, % at 2 µM; 1% of 360,000 active; D(1A) dopamine receptor (Homo sapiens), P21728; AID 504660, 2011; further: 0% is about no effect
#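 Inducible HEK293 T-REx D1 cells, force-coupled to calcium signalling, were plated at 4000 cells/well with tetracycline and held overnight at 30 C. After no-wash calcium dye loading, compound-evoked calcium rise over 180 s flagged agonists.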
# D1 antag: Antagonist of Human D 1 Dopamine Receptor: qHTS. activity change, negative = inhibition, % at 10 µM. 3.2% of 360,000 active. HEK293 TREx D1 cells, calcium flux, dopamine EC80; hits give low values; in the data active means activity change below about -30%; further: on the % scale 0 is the no-effect control and ±100 the full control effect
#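 Tetracycline-induced HEK293 Trex D1 cells, force-coupled to calcium, dye-loaded; compounds added and read 180 s, then EC80 dopamine added and calcium flux tracked kinetically another 180 s.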
# TRHR PAM: qHTS for Small Molecule Agonists and Allosteric Enhancers of Human TRH Receptor: Primary Screen for Enhancers | 0.66% of 360,000 active | TRHR cells, fluo-8 calcium fluorescence, EC20 TRH enhancement | enhancement, % at 2 µM; in the data active means enhancement above about 30%; further: 0% is about no effect
# Target sequence (P34981 whole entry, looked up): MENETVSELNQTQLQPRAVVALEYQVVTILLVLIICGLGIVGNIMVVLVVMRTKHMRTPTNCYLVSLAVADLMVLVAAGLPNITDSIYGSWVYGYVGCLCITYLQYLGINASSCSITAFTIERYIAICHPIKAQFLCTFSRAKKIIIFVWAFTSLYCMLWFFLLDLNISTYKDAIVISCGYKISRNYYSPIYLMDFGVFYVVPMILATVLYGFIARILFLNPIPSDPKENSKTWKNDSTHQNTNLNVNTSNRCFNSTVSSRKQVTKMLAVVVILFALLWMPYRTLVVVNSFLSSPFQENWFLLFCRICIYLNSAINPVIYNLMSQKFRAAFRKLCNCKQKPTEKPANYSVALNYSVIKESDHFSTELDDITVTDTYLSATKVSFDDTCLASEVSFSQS
#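 TRHR-expressing cells loaded with fluo-8 calcium dye were read kinetically (ex 480/em 530) during compound addition, then stimulated with an EC20 of TRH (10 nM final). Enhancement of the Gq-mediated intracellular calcium response was scored.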
# TRHR ag: qHTS for Small Molecule Agonists and Allosteric Enhancers of Human TRH Receptor: Primary Screen for Agonists | 0.18% of 360,000 active | TRHR cells, calcium flux fluo-8, FDSS agonist mode | activation, % at 2 µM; further: 0% is about no effect
#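 Agonist-mode FDSS calcium read (Ex 480/Em 530, 1 s cycles) in 1536-well TRHR cells with fluo-8 dye, after 10-cycle baseline and 23 nL compound addition; TRH at EC20 (10 nM final) added afterwards for the enhancer phase.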
# D1 PAM: Potentiators of Human D1 Dopamine Receptor: qHTS. D(1A) dopamine receptor (Homo sapiens), P21728. HEK293 TREx D1 cells, calcium flux, dopamine EC20 potentiation. potentiation, % at 10 µM. 0.036% of 360,000 active. AID 504651, 2011; in the data active means potentiation above about 30%; further: 0% is about no effect
# Active calls of the source: *; . = no result shown; ! = repeats disagree. Unless noted, no stated cut-off is given here; in the data, active means activation above about 30%; inactive means the rest.
SMILES,D1 agonist,D1 antag,TRHR PAM,TRHR ag,D1 PAM
CC(=O)Nc1ccc(NC(=O)C(C)OC(=O)c2cccc(S(=O)(=O)N3CCCC3)c2)cc1 (stereo unspecified),3,4,-1,1,4
Cc1ccccc1-c1nc2c(c(SCc3cccc(Cl)c3)n1)Cc1c(CO)cnc(C)c1O2,0,7,-5,0,-3
COc1cccc(CNC(=O)Cn2nc3c(cc2=O)CCCC3)c1OC,0,2,0,1,-2
O=C1Nc2ccccc2/C1=C/c1ccc([N+](=O)[O-])cc1,-1,-8,-2,0,-1
CC(CNC(=O)C1CCN(Cc2cc3ccccc3n2Cc2ccccc2)CC1)c1ccccc1 (stereo unspecified),3,-8,1,1,-3
Cc1ccccc1C(=O)NC1CCN(Cc2ccccc2)CC1,1,-33*,-4,1,-7
CCOc1ccc(CCN2C(=O)C(=O)N([C@H](CCCN(C)Cc3ccccc3)CNCc3ccccc3)C[C@@H]2C(C)C)cc1,41*,-2,14,-1,-7
COCCCOc1ccnc(CS(=O)c2nc3ccccc3[nH]2)c1C (stereo unspecified),2,-4,-8,0,1
Cc1ccc(-c2cc(C(=O)Nc3cc(C)ccc3C)[nH]n2)c(O)c1,-1,-37*,7,1,-9
Cc1ccccc1-c1nnn(Cc2cccc(S(=O)(=O)N3CCOCC3)c2)n1,13,-33*,4,0,-8
C=CCc1ccccc1OCC(O)CNC(C)C (stereo unspecified),4,-36*,3,1,-5
COc1ccc(NC(=O)CSc2nnc(NC(=O)C3CC3)s2)cc1OC,1,-36*,14,1,-13
COc1cccc2cc(C(=O)NCCc3c(C)[nH]c4ccc(F)cc34)c(=O)oc12,0,-4,39*,-1,-4
Cc1ccc(CNC(=O)c2ccc(Cn3c(=O)c4ccccc4n(CC(=O)Nc4ccc(C)cc4)c3=O)cc2)cc1,33*,6,6,1,2
CCN(CC)S(=O)(=O)c1ccc(S(=O)(=O)NCc2cccs2)cc1,8,-11,-11,0,-4
COc1cccc(NC(=O)Cn2nc(-c3ccncc3)ccc2=O)c1,0,-44*,-6,0,-4
CC(C)(C)C(=O)Nc1ccc2nc(SCC(=O)N3CCc4ccccc43)sc2c1,17,45,12,-2,4
COc1cc(Cl)c(C)cc1NC(=O)c1cc(CN2CCOCC2)on1,0,-7,8,0,-3
Cc1ccccc1NC(=O)c1ccc(F)c(S(=O)(=O)N(C)C2CCCCC2)c1,13,-15,-7,0,-1
O=C(NNC(=O)c1ccccc1C(F)(F)F)c1csc(N2CCOCC2)n1,1,-51*,5,2,-15
O=[N+]([O-])c1ccccc1NCCOc1ccccc1,1,-44*,-7,0,-2
CCOC(=O)Cc1cc(-c2ccccc2)nc2ccc3ccccc3c12,10,-36*,0,4,-12
COc1cccc(/C=N/n2c(SC)nnc2-c2ccccc2)c1O,30*,-1,5,5,-2
COc1cccc(CN(Cc2cccnc2)S(=O)(=O)c2ccc(-n3cnnn3)c(C)c2)c1,15,-32*,3,-1,0
CC1=C(c2ccc(C(C)C)cc2)S(=O)(=O)NC1=NCCCN1CCN(c2ccccc2F)CC1,-2,-6,4,1,3
SMILES,D1 agonist,D1 antag,TRHR PAM,TRHR ag,D1 PAM
COc1cc(/C=C/C(=O)OCC(=O)NCCc2ccccc2)ccc1OC(F)F,14,-30*,1,-1,-7
Cc1ccc(S(=O)(=O)N(C)C)cc1NC(=S)NC(C)CCCC(C)C (stereo unspecified),6,-12,-1,0,-4
COc1ccc(N2CCN(C(=O)CCc3c(C)nc4cc(-c5ccc(OC)cc5OC)nn4c3C)CC2)cc1,2,2,-13,0,-1
CC(=O)c1cccc(NC(=O)COC(=O)COc2ccccc2C)c1,6,-24,-9,0,-2
CC(C)OCCCNC(=O)c1cn(C)c2ccc(S(=O)(=O)N3CCCCCC3)cc2c1=O,4,-34*,4,-1,0
Cc1ccc(C2CC(c3ccco3)=NN2S(C)(=O)=O)cc1 (stereo unspecified),1,-35*,0,-1,-3
COc1ccccc1C(=O)NCCSc1c(C)[nH]c2ccccc12,6,-15,-4,0,0
COc1ccc2cc3cc(C(=O)NCCN4CCN(c5ccccc5F)CC4)oc3nc2c1,0,-19,-5,-1,-7
O=C(CCN1CCC(c2ccc(Cl)s2)=N1)c1ccc(Cl)s1,40*,7,-6,2,-3
O=C(O)Cn1c2ccccc2c2n[nH]c(=S)nc21,0,-33*,-2,0,-6
Cc1ccc(CNC(=O)C(=O)NCC2OCCN2S(=O)(=O)c2ccc(Br)cc2)cc1 (stereo unspecified),10,-6,31*,1,-4
CCOc1ccc(NC2=NCC(=O)N2CCc2ccccc2)cc1,102*,-65*,0,-2,9
Cc1ccc(Nc2ncnc3c2cnn3-c2ccc(C)cc2)cc1,0,2,6,-1,-4
Cc1cccc(Cn2c(=O)n(-c3ccc(Cl)c(Cl)c3)c(=O)c3c(C)c(C)sc32)c1,0,-2,15,0,0
COc1ccc(C(=O)N/N=C/c2cccnc2)cc1,5,-5,-2,1,6
COc1cccc(CNn2c(-c3cccc(C)c3)nc3ccccc3c2=O)c1,5,8,37*,1,-4
NS(=O)(=O)c1ccc(NC(=S)N2CCN(c3ccccc3Cl)CC2)cc1,5,-40*,22,1,-8
Cc1ccc(OCC(=O)Nc2ccc3[nH]c(=O)sc3c2)cc1,10,-27,21,-1,-3
COc1ccc2c(c1)c1c(c(=O)n(-c3ccccc3)c(=O)n1CC(=O)Nc1ccc(F)cc1)n2C,0,-1,-4,0,-2
CC(=O)Nc1ccc(C(=O)OCC(=O)c2cccc([N+](=O)[O-])c2)cc1,4,-7,0,-1,-12
CC(C)(c1ccccc1)c1ccc(OCCCN2CCNCC2)cc1,59*,6,1,1,-4
